Experimental data as given in the supplement of paper PMC10849652.
Of roughly 7,900 targets only a part is listed; those with a hit were picked by preference. About 0.6% of all pairs of compound and target were hits. Unmarked numbers belong to inactive results.

Experiments:
Assay in all cases: log2 fold change, soluble protein after heating vs DMSO (PISA); higher = thermal stabilisation; K562 cells, 10 uM, 30 min; active = over 0.2 and 3.5 SD of the protein, either way, in both replicates (recomputed)
[1] = compound: CC[C@@H]1C(=O)N(C)c2cnc(Nc3ccc(C(=O)NC4CCN(C)CC4)cc3OC)nc2N1C1CCCC1
Procedure, shortened: (§1)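 Aliquots of K562 cells (2×10^6 cells/mL) treated with 10 μM compound for 30 min were heated for 3 min over 48°C-58°C. After pooling and extraction in PBS with 0.5% NP-40 at 4°C, soluble protein from a 21,000xg, 90 min spin was quantified by TMTpro 16plex LC-MS/MS with channel sums equalised. Thermal stability is expressed against control samples, from duplicates, as a log2 fold change.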

[2] = compound: CC[C@@H]1C(=O)N(C)c2cnc(Nc3ccc(C(=O)N[C@H]4CC[C@H](N5CCN(CC6CC6)CC5)CC4)cc3OC)nc2N1C(C)C [volasertib]
Procedure, shortened: as §1

[3] = compound: CC[C@H](C)N1C=C(C2=C(C=C(C=C21)C3=CN=C(C=C3)N4CCNCC4)C(=O)NCC5=C(C=C(NC5=O)C)C)C
Procedure, shortened: as §1

[4] = compound: CC[C@H](C)[C@@H](C(=O)N[C@@H]([C@@H](C)O)C(=O)N[C@@H](CC(C)C)C(=O)[C@]1(CO1)C)NC(=O)[C@H]([C@@H](C)CC)N(C)C(=O)C [epoxomicin]
Procedure, shortened: as §1

[5] = compound: CCn1c(C(=O)N(C2CC2)C2CC2)cc2c3c(ncn3C)c(Nc3cc(C)n(C)n3)nc21
Procedure, shortened: as §1

[6] = compound: CCn1cc(-c2ccnc3[nH]c(-c4cccc(CN(C)C)c4)cc23)c(-c2ccc(NC(=O)N(C)C)cc2)n1
Procedure, shortened: as §1

[7] = compound: CN(C)CC(=O)Nc1ccc2[nH]c(=O)c3ccccc3c2c1
Procedure, shortened: as §1

[8] = compound: CN(CCOC1=CC=C(C=C1)C[C@H]2C(=O)NC(=O)S2)C3=CC=CC=N3 (racemic) [rosiglitazone]
Procedure, shortened: as §1

[9] = compound: CN1C2=C(C3=C1C(=O)N(N=C3)CC4=CC(=CC=C4)N)SC(=C2)S(=O)C
Procedure, shortened: as §1

[10] = compound: CN1CCC(CNc2ccc3ncc(-c4cccc(OC(F)(F)F)c4)n3n2)CC1
Procedure, shortened: as §1

[11] = compound: CN1CCN(CCOc2cc(OC3CCOCC3)c3c(Nc4c(Cl)ccc5c4OCO5)ncnc3c2)CC1 [saracatinib]
Procedure, shortened: as §1

[12] = compound: CN1CCN(c2nc(C3=C(c4c[nH]c5ccccc45)C(=O)NC3=O)c3ccccc3n2)CC1 [sotrastaurin]
Procedure, shortened: as §1

[13] = compound: CN1CC[C@H](c2c(O)cc(O)c3c(=O)cc(-c4ccccc4Cl)oc23)[C@H](O)C1 [alvocidib]
Procedure, shortened: as §1

[14] = compound: CN1CCc2c(c3ccccc3n2Cc2ccc(C(=O)NO)cc2)C1 [Tubastatin A]
Procedure, shortened: as §1

[15] = compound: CNC(=O)C1=CC=CC=C1NC2=NC(=NC=C2Cl)NC3=C(C=C(C=C3)N4CCOCC4)OC
Procedure, shortened: as §1

[16] = compound: CNC(=O)c1ccc(Nc2ncc(C(F)(F)F)c(NCc3nccnc3N(C)S(C)(=O)=O)n2)cc1 [defactinib]
Procedure, shortened: as §1

[17] = compound: CNCc1ccc(-c2[nH]c3cc(F)cc4c3c2CCNC4=O)cc1 [rucaparib]
Procedure, shortened: as §1

[18] = compound: CNc1nc(-c2ccc3c(N)n[nH]c3c2)cc(N2C[C@@H](C(=O)NC3CCCCC3)CC[C@H]2C)n1
Procedure, shortened: as §1

[19] = compound: COC(=O)N[C@@H](C)CNc1nccc(-c2cn(C(C)C)nc2-c2cc(Cl)cc(NS(C)(=O)=O)c2F)n1 [encorafenib]
Procedure, shortened: as §1

[20] = compound: COC(=O)[C@H](CCSC)NC(=O)C1=C(C=C(C=C1)NC[C@H](CS)N)C2=CC=CC=C2
Procedure, shortened: as §1

UniProt P19338, sequence (P19338 whole entry, looked up): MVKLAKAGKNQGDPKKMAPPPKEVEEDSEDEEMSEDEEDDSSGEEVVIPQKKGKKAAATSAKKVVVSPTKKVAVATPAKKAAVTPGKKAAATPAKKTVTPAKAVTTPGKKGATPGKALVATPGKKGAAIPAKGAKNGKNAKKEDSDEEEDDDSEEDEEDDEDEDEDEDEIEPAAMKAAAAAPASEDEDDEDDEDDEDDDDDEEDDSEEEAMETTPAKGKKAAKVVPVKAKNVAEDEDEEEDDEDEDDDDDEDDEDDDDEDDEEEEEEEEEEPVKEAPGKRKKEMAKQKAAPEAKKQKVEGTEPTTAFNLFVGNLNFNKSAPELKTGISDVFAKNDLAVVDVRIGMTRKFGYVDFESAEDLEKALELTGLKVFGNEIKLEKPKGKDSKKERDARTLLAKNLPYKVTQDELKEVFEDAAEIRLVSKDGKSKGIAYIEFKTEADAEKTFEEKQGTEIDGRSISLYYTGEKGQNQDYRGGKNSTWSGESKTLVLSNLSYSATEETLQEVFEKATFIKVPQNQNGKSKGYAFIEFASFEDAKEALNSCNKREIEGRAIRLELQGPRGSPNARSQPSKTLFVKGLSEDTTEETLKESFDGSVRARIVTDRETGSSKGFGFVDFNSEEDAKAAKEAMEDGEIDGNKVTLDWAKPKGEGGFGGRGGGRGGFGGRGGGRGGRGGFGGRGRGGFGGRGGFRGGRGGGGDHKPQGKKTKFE
UniProt O00217, sequence (O00217 whole entry, looked up): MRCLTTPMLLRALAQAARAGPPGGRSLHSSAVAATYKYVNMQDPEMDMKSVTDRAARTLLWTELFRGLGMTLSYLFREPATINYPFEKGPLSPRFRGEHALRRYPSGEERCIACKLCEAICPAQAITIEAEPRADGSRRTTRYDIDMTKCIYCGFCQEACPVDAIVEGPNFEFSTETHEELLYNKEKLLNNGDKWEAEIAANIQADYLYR
UniProt P04181, sequence (P04181 whole entry, looked up): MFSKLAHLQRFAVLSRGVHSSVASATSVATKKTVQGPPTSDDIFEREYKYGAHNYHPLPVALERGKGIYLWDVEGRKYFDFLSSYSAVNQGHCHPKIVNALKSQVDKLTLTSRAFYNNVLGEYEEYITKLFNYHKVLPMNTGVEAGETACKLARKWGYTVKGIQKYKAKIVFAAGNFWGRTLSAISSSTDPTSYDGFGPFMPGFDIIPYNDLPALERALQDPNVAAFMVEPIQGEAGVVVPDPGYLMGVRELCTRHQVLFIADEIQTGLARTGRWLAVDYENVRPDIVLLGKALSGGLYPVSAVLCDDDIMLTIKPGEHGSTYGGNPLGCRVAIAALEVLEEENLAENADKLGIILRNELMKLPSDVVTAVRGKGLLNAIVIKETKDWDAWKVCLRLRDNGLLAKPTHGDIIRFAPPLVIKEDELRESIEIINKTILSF
UniProt Q9Y2I1, sequence (Q9Y2I1 whole entry, looked up): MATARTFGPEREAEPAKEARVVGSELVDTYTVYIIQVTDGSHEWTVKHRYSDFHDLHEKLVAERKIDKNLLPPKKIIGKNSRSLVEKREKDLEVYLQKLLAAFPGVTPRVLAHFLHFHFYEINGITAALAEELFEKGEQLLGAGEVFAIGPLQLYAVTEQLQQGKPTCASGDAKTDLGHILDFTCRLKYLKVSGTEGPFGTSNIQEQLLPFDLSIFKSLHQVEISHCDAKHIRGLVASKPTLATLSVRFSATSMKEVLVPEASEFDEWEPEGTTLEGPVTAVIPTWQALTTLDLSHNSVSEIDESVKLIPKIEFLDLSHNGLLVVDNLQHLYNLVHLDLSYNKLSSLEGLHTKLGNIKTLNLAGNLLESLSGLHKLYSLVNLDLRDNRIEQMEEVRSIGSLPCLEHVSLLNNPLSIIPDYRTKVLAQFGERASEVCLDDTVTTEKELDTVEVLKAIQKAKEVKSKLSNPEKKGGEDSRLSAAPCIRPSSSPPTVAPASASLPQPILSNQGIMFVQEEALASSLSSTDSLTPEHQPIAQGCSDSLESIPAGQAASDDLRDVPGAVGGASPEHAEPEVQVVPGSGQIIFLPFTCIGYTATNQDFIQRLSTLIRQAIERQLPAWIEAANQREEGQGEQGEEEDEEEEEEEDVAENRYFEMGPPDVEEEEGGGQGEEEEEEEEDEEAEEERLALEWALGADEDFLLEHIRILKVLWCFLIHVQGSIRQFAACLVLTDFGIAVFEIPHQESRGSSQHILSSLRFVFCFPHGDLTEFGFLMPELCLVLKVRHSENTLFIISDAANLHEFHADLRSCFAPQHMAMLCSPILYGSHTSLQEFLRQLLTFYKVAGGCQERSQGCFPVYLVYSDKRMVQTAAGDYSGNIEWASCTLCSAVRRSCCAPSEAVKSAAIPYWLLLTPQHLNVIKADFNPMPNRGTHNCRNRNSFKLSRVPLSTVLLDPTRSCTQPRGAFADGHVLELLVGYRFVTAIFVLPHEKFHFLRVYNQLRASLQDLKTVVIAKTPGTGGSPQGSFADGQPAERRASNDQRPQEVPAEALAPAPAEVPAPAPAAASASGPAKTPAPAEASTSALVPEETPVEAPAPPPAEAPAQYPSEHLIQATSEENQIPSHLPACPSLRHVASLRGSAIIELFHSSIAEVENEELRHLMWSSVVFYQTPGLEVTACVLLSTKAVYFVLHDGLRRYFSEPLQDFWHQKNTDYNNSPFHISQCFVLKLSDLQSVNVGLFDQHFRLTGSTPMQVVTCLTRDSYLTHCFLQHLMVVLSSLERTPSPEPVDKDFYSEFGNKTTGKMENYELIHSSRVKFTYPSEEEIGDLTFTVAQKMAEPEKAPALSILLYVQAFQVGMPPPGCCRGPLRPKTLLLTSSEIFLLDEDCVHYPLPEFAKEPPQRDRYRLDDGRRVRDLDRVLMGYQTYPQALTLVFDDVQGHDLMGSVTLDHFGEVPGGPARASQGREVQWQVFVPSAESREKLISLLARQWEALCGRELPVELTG
UniProt Q96D46, sequence (Q96D46 whole entry, looked up): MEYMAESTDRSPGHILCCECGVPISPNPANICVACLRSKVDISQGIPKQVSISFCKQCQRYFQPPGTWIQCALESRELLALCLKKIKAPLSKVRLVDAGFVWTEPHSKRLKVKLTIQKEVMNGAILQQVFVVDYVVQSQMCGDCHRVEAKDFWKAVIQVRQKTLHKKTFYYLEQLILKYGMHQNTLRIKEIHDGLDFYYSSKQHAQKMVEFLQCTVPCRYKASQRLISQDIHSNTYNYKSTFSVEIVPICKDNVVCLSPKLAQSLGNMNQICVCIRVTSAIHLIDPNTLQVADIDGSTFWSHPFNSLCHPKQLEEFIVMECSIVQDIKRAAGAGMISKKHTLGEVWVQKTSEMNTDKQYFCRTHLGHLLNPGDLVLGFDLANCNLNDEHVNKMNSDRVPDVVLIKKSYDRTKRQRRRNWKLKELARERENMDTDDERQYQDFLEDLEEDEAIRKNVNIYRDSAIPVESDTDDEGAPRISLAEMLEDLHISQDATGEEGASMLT
UniProt P51948, sequence (P51948 whole entry, looked up): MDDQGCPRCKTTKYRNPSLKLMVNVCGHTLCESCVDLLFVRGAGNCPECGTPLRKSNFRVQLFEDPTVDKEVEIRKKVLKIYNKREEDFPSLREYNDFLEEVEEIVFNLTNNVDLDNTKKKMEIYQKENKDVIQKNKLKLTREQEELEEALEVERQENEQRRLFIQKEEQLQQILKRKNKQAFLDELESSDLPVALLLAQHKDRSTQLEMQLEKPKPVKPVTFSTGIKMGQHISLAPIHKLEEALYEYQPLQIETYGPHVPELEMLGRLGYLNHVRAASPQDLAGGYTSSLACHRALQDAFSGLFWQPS
UniProt Q9BUB5, sequence (Q9BUB5 whole entry, looked up): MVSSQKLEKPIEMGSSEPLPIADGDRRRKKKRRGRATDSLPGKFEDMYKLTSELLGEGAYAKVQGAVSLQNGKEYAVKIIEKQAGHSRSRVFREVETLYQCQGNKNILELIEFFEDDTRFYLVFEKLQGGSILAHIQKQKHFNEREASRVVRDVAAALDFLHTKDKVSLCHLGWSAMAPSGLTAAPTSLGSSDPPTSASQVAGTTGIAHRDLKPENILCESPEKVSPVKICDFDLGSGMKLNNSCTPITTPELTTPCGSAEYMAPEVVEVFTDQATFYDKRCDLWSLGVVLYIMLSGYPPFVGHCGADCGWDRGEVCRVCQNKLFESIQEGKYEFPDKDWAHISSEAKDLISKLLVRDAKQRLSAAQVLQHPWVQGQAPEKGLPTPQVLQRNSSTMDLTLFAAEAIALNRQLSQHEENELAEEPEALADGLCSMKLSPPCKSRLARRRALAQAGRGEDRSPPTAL
UniProt Q16795, sequence (Q16795 whole entry, looked up): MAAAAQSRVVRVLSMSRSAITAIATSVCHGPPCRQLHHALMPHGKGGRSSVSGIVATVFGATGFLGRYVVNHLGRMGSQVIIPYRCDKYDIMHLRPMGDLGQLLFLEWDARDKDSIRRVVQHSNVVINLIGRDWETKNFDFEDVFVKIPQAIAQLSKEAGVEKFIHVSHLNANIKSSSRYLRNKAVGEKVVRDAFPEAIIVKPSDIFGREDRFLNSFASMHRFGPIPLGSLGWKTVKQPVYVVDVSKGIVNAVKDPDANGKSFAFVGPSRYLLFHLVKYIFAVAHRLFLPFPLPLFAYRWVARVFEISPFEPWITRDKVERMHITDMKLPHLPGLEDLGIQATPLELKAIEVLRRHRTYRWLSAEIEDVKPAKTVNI
UniProt Q00013, sequence (Q00013 whole entry, looked up): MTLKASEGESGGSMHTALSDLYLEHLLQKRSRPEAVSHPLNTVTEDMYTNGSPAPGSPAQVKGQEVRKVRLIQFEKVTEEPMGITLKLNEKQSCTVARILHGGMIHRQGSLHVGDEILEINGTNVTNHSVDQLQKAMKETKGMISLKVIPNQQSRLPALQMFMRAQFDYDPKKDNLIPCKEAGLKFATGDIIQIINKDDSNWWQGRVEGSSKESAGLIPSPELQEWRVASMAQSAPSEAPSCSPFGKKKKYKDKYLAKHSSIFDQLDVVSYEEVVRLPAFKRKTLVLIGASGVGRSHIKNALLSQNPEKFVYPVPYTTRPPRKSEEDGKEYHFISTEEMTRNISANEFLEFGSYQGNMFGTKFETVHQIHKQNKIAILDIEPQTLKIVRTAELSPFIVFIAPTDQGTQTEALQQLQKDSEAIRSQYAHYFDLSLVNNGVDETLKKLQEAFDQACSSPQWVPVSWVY

Row | Target | log2 fold change [1] | log2 fold change [2] | log2 fold change [3] | log2 fold change [4] | log2 fold change [5] | log2 fold change [6] | log2 fold change [7] | log2 fold change [8] | log2 fold change [9] | log2 fold change [10] | log2 fold change [11] | log2 fold change [12] | log2 fold change [13] | log2 fold change [14] | log2 fold change [15] | log2 fold change [16] | log2 fold change [17] | log2 fold change [18] | log2 fold change [19] | log2 fold change [20]
1 | NISCH (UniProt Q9Y2I1) | -0.349 | -0.487 (active) | 0.025 | 0.05 | -0.252 | -0.121 | 0.02 | 0.103 | 0.086 | -0.518 (active) | -0.037 | -0.066 | -0.054 | -0.022 | -0.141 | -0.128 | -0.041 | -0.072 | 0.093 | -0.12
2 | NDUFA9 (UniProt Q16795) | -0.082 | -0.26 (active) | 0.073 | 0.03 | -0.029 | -0.053 | 0.035 | 0.064 | -0.017 | -0.367 (active) | -0.003 | -0.008 | -0.022 | -0.013 | -0.034 | -0.011 | -0.038 | 0.036 | 0.048 | -0.004
3 | NEDD4L (UniProt Q96PU5) | -0.02 | -0.425 (active) | 0.03 | 0.012 | -0.015 | -0.09 | 0.023 | 0.029 | 0.039 | -0.099 | -0.014 | -0.063 | -0.121 | 0.057 | 0.068 | -0.135 | 0.002 | -0.059 | 0.03 | -0.023
4 | MRPL46 (UniProt Q9H2W6) | 0.209 | 0.302 | 0.034 | 0.015 | 0.075 | -0.04 | 0.014 | -0.017 | 0.061 | 0.12 | -0.071 | -0.073 | 0.016 | 0.037 | 0.29 (active) | 0.043 | 0.058 | 0.115 | 0.045 | -0.026
5 | MPP1 (UniProt Q00013) | -0.039 | -0.112 | 0.063 | 0.058 | -0.025 | -0.051 | 0.011 | 0.051 | 0.043 | -0.256 (active) | -0.023 | -0.085 | -0.022 | 0.051 | 0.073 | -0.082 | 0.104 | 0.059 | 0.067 | -0.047
6 | MORF4L2 (UniProt Q15014) | 0.074 | 0.023 | 0.014 | 0.085 | 0.014 | 0.075 | -0.125 | -0.051 | 0.12 | 0.076 | -0.002 | -0.01 | 0.022 | 0.136 | -0.003 | 0.011 | 0.056 | -0.1 | 0.04 | 0.066
7 | OAT (UniProt P04181) | 0.049 | 0.1 | 0.021 | 0.043 | -0.041 | -0.1 | 0.004 | -0.006 | -0.102 | -0.164 | -0.002 | -0.016 | -0.125 | 0.013 | 0.084 | -0.058 | -0.047 | -0.04 | -0.061 | 0.024
8 | NDUFB7 (UniProt P17568) | -0.053 | -0.004 | -0.072 | -0.066 | -0.129 | -0.099 | -0.036 | 0.058 | -0.058 | 0.094 | 0.046 | -0.014 | -0.016 | 0.016 | 0.021 | -0.015 | -0.021 | -0.011 | -0.032 | 0.029
9 | MRPS31 (UniProt Q92665) | 0.056 | 0 | 0.036 | -0.015 | -0.036 | 0.014 | -0.054 | -0.018 | 0 | 0.052 | 0.031 | -0.088 | 0.04 | 0.053 | 0.025 | 0.027 | 0.031 | 0.078 | 0.041 | 0.016
10 | NCL (UniProt P19338) | 0.167 | 0.173 | -0.011 | -0.427 | 0.022 | 0.336 | -0.06 | -0.194 | 0.393 | 0.293 | -0.111 | 0.013 | 0.277 | 0.148 | -0.001 | 0.354 | 0.387 | 0.137 | 0.257 | -0.01
11 | NDUFS8 (UniProt O00217) | -0.103 | -0.097 | -0.005 | 0.039 | -0.003 | -0.043 | 0 | 0.039 | -0.069 | -0.41 (active) | -0.011 | -0.061 | -0.081 | -0.04 | -0.037 | -0.009 | -0.093 | 0.017 | 0.059 | -0.026
12 | NMD3 (UniProt Q96D46) | 0.103 | 0.151 | -0.009 | 0.042 | -0.029 | -0.163 | 0.04 | 0.064 | -0.138 | 0.114 | 0.043 | 0.02 | -0.012 | 0.07 | 0.088 | 0.06 | -0.181 | 0.003 | 0.028 | -0.052
13 | MRPL34 (UniProt Q9BQ48) | 0.061 | 0.029 | -0.007 | -0.042 | -0.042 | 0.109 | -0.065 | -0.028 | 0.232 | 0.048 | -0.09 | 0 | 0.117 | 0.119 | 0.086 | 0.138 | 0.101 | 0.169 | 0.055 | 0.035
14 | MNAT1 (UniProt P51948) | 0.029 | -0.027 | -0.029 | -0.057 | -0.006 | 0.015 | 0.032 | -0.027 | -0.011 | 0.015 | -0.017 | 0 | -0.002 | 0.006 | 0.012 | -0.03 | -0.046 | -0.004 | -0.006 | -0.009
15 | MKNK1 (UniProt Q9BUB5) | -0.148 | -0.183 | -0.025 | 0.018 | -0.023 | -0.101 | 0.009 | 0.036 | -0.095 | -0.006 | 0.049 | -0.088 | -0.06 | 0.037 | 0.038 | -0.102 | 0.099 | 0.051 | 0.018 | -0.053
16 | NEDD4 isoform 4 (UniProt P46934) | -0.102 | -0.521 (active) | 0.008 | 0.008 | 0 | -0.031 | 0.015 | 0.065 | -0.01 | 0.049 | 0.116 | -0.026 | -0.09 | 0.037 | 0.041 | -0.108 | -0.099 | -0.026 | 0.049 | -0.009
